Screens deposited in PubChem by Broad Institute.
A selection follows.
aSyn UTR act: Activators via SNCA 5'UTR binding, MLPCN; activity score, % (tested at 7.5 µM), hits read low; actives 7.1% (n = 300,000); alpha-synuclein 5'UTR reporter, activators screen; in the data active = activity score below about -60%
A number is an active result; . = inactive.

SMILES | aSyn UTR act
Cc1ccccc1/C=N/Nc1nc2ccccc2c(=O)n1O | -129
COc1ccc(OCc2cc(C(=O)N3CCCCCCC3)no2)c(Cl)c1 | -69
COc1ccccc1/C=C/C(=O)NCCC1=CCCCC1 | -150
c1ccc2c(SCc3cn4ccccc4n3)nncc2c1 | -69.6
O=C(CCc1ccccc1)Nc1cccnc1 | -63
COc1ccc2oc(=O)c(-c3csc(Nc4ccc(O)cc4)n3)cc2c1 | -69.6
COc1ccc(CNc2nc3ccccc3n2C)c(OC)c1 | -88
Cc1ccc(/C=N/NC(=O)c2n[nH]c3c2CCCC3)cc1 | .
O=C(Nc1ccc(-c2noc(-c3ccccc3F)n2)cc1)c1cccs1 | -77
Fc1ccccc1-c1nc(-c2ccccc2)no1 | -97
Cc1oc(C(C)(C)C)cc1C(=O)Nc1ccc(C(=O)O)cc1 | -93
S=C(Nc1ccccc1)c1nc2ccccc2s1 | -170
O=C(OCn1ncc(Cl)c(Cl)c1=O)c1ccc(C(F)(F)F)cc1 | -117.3
COC(=O)c1ccc(C(=O)N=c2sccn2C)cc1 | -147.8
NC(=O)C1CCN(C(=S)c2ccc(-c3ccc(Br)cc3)o2)CC1 | -126.5
Oc1ccc(CNc2ccc(F)cc2)c2cccnc12 | .
CC(=O)Nc1ccc(NC(=O)c2cc(-c3cc(C)cc(C)c3O)n[nH]2)cc1 | -108.2
Cc1ccc(C(=O)Nc2cccc(C(F)(F)F)c2)cc1Nc1ncnc2nc[nH]c12 | .
CN(CC(=O)Nc1ccccc1Cl)C(=O)COC(=O)c1nc(Cl)c(Cl)c(Cl)c1Cl | -128.5
COc1ccc(-c2noc(-c3ccc4c(c3)OCO4)n2)cc1 | -72
CN(c1ccccc1)c1nc(N)c([N+](=O)[O-])c(N2CCCC2)n1 | -97.0
O=C(CCc1nnc(-c2ccc(-c3ccccc3)cc2)o1)NCCc1ccccn1 | .
O=C(NC(=S)NCCc1ccccc1)c1ccccc1 | -115
COc1cc(C)ccc1OCc1cc(C(=O)NC(C)Cn2cncn2)no1 (configuration not stated) | -155
O=C(/C=C/Nc1ccc(F)c(Cl)c1)c1ccco1 | -147.8
SMILES | aSyn UTR act
COCCCNc1oc(-c2ccccc2F)nc1C#N | -84
COc1ccc(NC(=O)COc2ccc(/C=N/n3c(C)nnc3C)cc2OC)cc1 | -91
O=[N+]([O-])c1ccccc1NCCOc1ccccc1 | -227.3
C/C(CC(=O)Nc1ccccn1)=N\NC(=O)c1ccccc1O | .
CS(=O)(=O)c1cnc2c(-c3ccsc3)cnn2c1N | -85
COc1cc2c(cc1NC(=O)c1cccnc1)oc1ccccc12 | -154.8
COc1cccc(NC(=O)c2ccnc(N3CCC(C(=O)NCc4ccccc4OC)CC3)c2)c1 | -95
CC1=NN(C(N)=S)C(=O)C1N=Nc1cccc([N+](=O)[O-])c1 (configuration not stated) | -121.2
OCCOc1ccc(C2=NCCO2)cc1 | -71.5
Cc1ccccc1OCC(=O)Nc1nc2ccccc2[nH]1 | -111.2
CC(=O)N=C1SC2CS(=O)(=O)CC2N1c1ccc(-c2nc3ccc(C)cc3s2)cc1 (configuration not stated) | -164
COc1ccc2cc(CCNC(=O)c3cccs3)c(=O)[nH]c2c1 | -138
CNc1cc(CSc2ccc(Cl)cc2)nc(C)n1 | -118.1
O=C1/C(=C\c2ccc3c(c2)OCO3)CCC/C1=C/c1ccc2c(c1)OCO2 | -93
CCCCC(=O)Nc1cccc(-c2cn3ccccc3n2)c1 | -78
Cn1c(SCCOc2ccc(F)cc2)nnc1-c1ccncc1 | -62
c1ccc2c(Nc3nnc(-c4ccncc4)s3)cccc2c1 | -186.2
CCN1CCN(c2c(Cl)cccc2NC(=O)c2ccc([N+](=O)[O-])o2)CC1 | .
O=C(c1cnn(-c2cccc(F)c2)c1)c1ccccc1O | -194
CC(O)CNC(=O)C1CCN(Cc2ccc(OCc3ccccc3)cc2)CC1 (configuration not stated) | -126
O=C(CCS(=O)(=O)c1ccc(Br)cc1)Nc1ccc2c(c1)OCO2 | -64
CC(C)(C)c1ccc(OCc2ccc(C(=O)Nc3cccnc3)o2)cc1 | -170
COc1ccc(C(=O)COC(=O)c2ccc(N(C)C)cc2)cc1 | -64
CCOC(=O)c1c(C)[nH]c(C2=NNC(=Nc3ccccc3OC)SC2)c1C | -90
O=C1C(Cl)=C(Nc2ccccc2O)C(=O)N1c1ccccc1 | -94
SMILES | aSyn UTR act
CC(Cc1ccco1)NC(=O)c1ccc(C(F)(F)F)cc1 (configuration not stated) | -69
Cc1nc(NC(=O)c2ccccc2)sc1C | -86
COc1ccccc1NC(=O)COc1ccc(C(F)(F)F)cc1[N+](=O)[O-] | -72.7
CCOc1cc(/C=C/C(=O)Nc2ccc(C(=O)NCCN(CC)CC)cc2)ccc1OCC(C)C | .
Cc1ccc2nc(-c3cccnc3SCC(=O)N3c4ccccc4CC3C)[nH]c2c1 (configuration not stated) | -80.1
COc1cccc(/C=N/Nc2snc(SC)c2C#N)c1O | -157
Cc1ccc(Nc2cc(C)c3c(O)cccc3n2)cc1C | -117.6
CCn1c(C)cc(/C=C2/NC(=O)N(c3ccccc3)C2=O)c1C | -153
S=C(Nc1ccc2c(c1)OCO2)Nc1ccccc1Cl | -85
N=C1C(c2nc3ccccc3[nH]2)=C(O)CN1c1ccccc1 | -292.9
CCOc1ccc2nc(SCc3ccccc3C#N)sc2c1 | -220.4
O=C(Nc1ccc(C(=O)N2CCCCC2)cc1)Nc1cccc(Cl)c1 | -82
CNC(=O)c1cc2c(ccc3ccccc32)o1 | -60.5
CCOc1ccccc1-n1c(SCC(=O)Nc2ccc(CC)cc2)nc2n[nH]c(C)c2c1=N | .
